Assay results from PubChem BioAssay AID1159580 (chemical genetic matrix, 2015).
Among all 5,500 compounds or so, about 2,000 (36%) were called active. Another 18% or so got no clear call; they are omitted. Rule as the data show it: active = normalized growth mostly below about 0.91 (no sharp cut-off); inconclusive = no clear call, values can overlap the other calls; inactive = mostly above about 0.92. Some of the results follow.

Test: chemical genetic growth profiling, strain panel (AID 1159580);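 also: tested at 20 µM; growth read once vehicle control cultures reached saturation at 30 °C; 1 = growth at the plate median or of vehicle wells; lower values mean less growth of the strain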
Conditions: S. cerevisiae deletion strains, growth OD

Measured: normalized growth

CN1CCN(C(=O)OC2c3nccnc3C(=O)N2c2ccc(Cl)cn2)CC1 (centres undefined)
inactive: locus YAL021C, strain ccr4, stronger effect = lower value 1 | locus YAL026C, strain drs2, stronger effect = lower value 0.993 | locus YAL030W, strain snc1, stronger effect = lower value 0.997 | locus YBL061C, strain skt5, stronger effect = lower value 0.99 | locus YBR009C, strain hhf1, stronger effect = lower value 1.01 | locus YBR023C, strain chs3, stronger effect = lower value 0.991 | locus YBR171W, strain sec66, stronger effect = lower value 0.997 | locus YBR231C, strain swc5, stronger effect = lower value 0.979 | locus YBR279W, strain paf1, stronger effect = lower value 1.01 | locus YCL011C, strain gbp2, stronger effect = lower value 1 | locus YCL016C, strain dcc1, stronger effect = lower value 0.994 | locus YCL069W, strain vba3, stronger effect = lower value 1 | locus YCR088W, strain abp1, stronger effect = lower value 0.996 | locus YDL005C, strain med2, stronger effect = lower value 0.99 | locus YDL040C, strain nat1, stronger effect = lower value 0.981 | locus YDR001C, strain nth1, stronger effect = lower value 0.992 | locus YDR069C, strain doa4, stronger effect = lower value 0.991 | locus YDR137W, strain rgp1, stronger effect = lower value 0.998 | locus YDR159W, strain sac3, stronger effect = lower value 1.01 | locus YDR195W, strain ref2 0.959 | locus YDR297W, strain sur2, stronger effect = lower value 0.979 | locus YDR334W, strain swr1, stronger effect = lower value 0.983 | locus YDR335W, strain msn5, stronger effect = lower value 1 | locus YDR392W, strain spt3, stronger effect = lower value 1.02 | locus YEL003W, strain gim4, stronger effect = lower value 1 | locus YEL037C, strain rad23, stronger effect = lower value 0.994 | locus YEL061C, strain CIN8 (second series), stronger effect = lower value 0.993 | locus YER015W, strain faa2, stronger effect = lower value 0.99 | locus YER016W, strain bim1, stronger effect = lower value 1.01 | locus YER111C, strain swi4, stronger effect = lower value 1 | locus YER155C, strain BEM2 (second series), stronger effect = lower value 0.999 | locus YFR010W, strain ubp6, stronger effect = lower value 0.987 | locus YGL167C, strain pmr1, stronger effect = lower value 0.986 | locus YGL173C, strain kem1, stronger effect = lower value 0.976 | locus YGL227W, strain vid30, stronger effect = lower value 0.976 | locus YGL240W, strain doc1, stronger effect = lower value 1 | locus YGL253W, strain hxk2, stronger effect = lower value 0.994 | locus YHR013C, strain ard1, stronger effect = lower value 0.98 | locus YHR027C, strain rpn1, stronger effect = lower value 1 | locus YHR030C, strain SLT2, stronger effect = lower value 1.02 | locus YHR079C, strain IRE1, stronger effect = lower value 1.01 | locus YHR142W, strain chs7, stronger effect = lower value 1.01 | locus YJL092W, strain hpr5, stronger effect = lower value 0.984 | locus YJL095W, strain BCK1 (second series), stronger effect = lower value 0.97 | locus YJL095W, strain BCK1, stronger effect = lower value 1.01 | locus YJL115W, strain asf1, stronger effect = lower value 0.995 | locus YJL129C, strain trk1, stronger effect = lower value 0.956 | locus YJL154C, strain vps35, stronger effect = lower value 0.993 | locus YJL164C, strain tpk1, stronger effect = lower value 1.01 | locus YJL166W, strain qcr8, stronger effect = lower value 0.998 | locus YJL187C, strain SWE1, stronger effect = lower value 0.994 | locus YJR066W, strain TOR1, stronger effect = lower value 0.935 | locus YKL160W, strain elf1, stronger effect = lower value 0.984 | locus YKR026C, strain gcn3, stronger effect = lower value 0.988 | locus YKR091W, strain srl3, stronger effect = lower value 0.995 | locus YLL001W, strain dnm1, stronger effect = lower value 0.971 | locus YLL026W, stronger effect = lower value 1 | locus YLL041C, strain sdh2, stronger effect = lower value 1.01 | locus YLR027C, strain aat2, stronger effect = lower value 1 | locus YLR113W, strain HOG1, stronger effect = lower value 1 | locus YLR221C, strain rsa3, stronger effect = lower value 0.987 | locus YLR258W, strain gsy2, stronger effect = lower value 1.01 | locus YLR262C, strain YPT6 (second series), stronger effect = lower value 1 | locus YLR320W, strain mms22, stronger effect = lower value 1.01 | locus YLR342W, strain FKS1, stronger effect = lower value 0.995 | locus YLR357W, strain rsc2, stronger effect = lower value 0.978 | locus YLR370C, strain arc18, stronger effect = lower value 0.998 | locus YLR384C, strain iki3, stronger effect = lower value 0.994 | locus YML120C, strain ndi1, stronger effect = lower value 0.985 | locus YMR058W, strain fet3, stronger effect = lower value 1 | locus YMR125W, strain sto1, stronger effect = lower value 0.946 | locus YMR129W, stronger effect = lower value 1 | locus YMR205C, strain PFK2, stronger effect = lower value 0.99 | locus YMR231W, strain pep5, stronger effect = lower value 0.99 | locus YNL071W, strain lat1, stronger effect = lower value 1 | locus YNL183C, strain NPR1, stronger effect = lower value 0.957 | locus YNL209W, strain ssb2, stronger effect = lower value 1.01 | locus YNL248C, strain rpa49, stronger effect = lower value 0.989 | locus YNL322C, strain KRE1 (second series), stronger effect = lower value 0.976 | locus YNR049C, strain mso1, stronger effect = lower value 1 | locus YOR001W, strain rrp6, stronger effect = lower value 0.973 | locus YOR070C, strain gyp1, stronger effect = lower value 0.998 | locus YOR080W, strain dia2, stronger effect = lower value 0.987 | locus YOR083W, strain WHI5, stronger effect = lower value 0.983 | locus YOR106W, strain vam3, stronger effect = lower value 0.98 | locus YOR231W, strain MKK1, stronger effect = lower value 1.01 | locus YOR265W, strain rbl2, stronger effect = lower value 0.993 | locus YOR270C, strain vph1, stronger effect = lower value 0.967 | locus YOR290C, strain snf2, stronger effect = lower value 1.01 | locus YPL051W, strain arl3, stronger effect = lower value 0.988 | locus YPL078C, strain atp4, stronger effect = lower value 0.979 | locus YPL106C, strain sse1, stronger effect = lower value 1.05 | locus YPL240C, strain hsp82, stronger effect = lower value 1 | locus YPL256C, strain CLN2, stronger effect = lower value 1.01
